Test results taken from the supplement of paper PMC11732987, “Enantioselective OTUD7B fragment discovery through chemoproteomics screening and high-throughput optimisation” (Communications Chemistry, 2025).

Assays:
Test in all cases: log2 ratio of Biotin-Ahx-Ub-VS probe labelling (fragment/DMSO); higher = less target engagement (more negative = stronger competition), active = hit call of the paper (q ≤ 0.05, log2 ratio ≤ -1)
Details in all cases: compound concentration: 200 uM; treatment time: 3 h
USP34 = USP34 (UniProt Q70CQ2)
Procedure, shortened: (§1)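 Each value is an average log2 ratio of fragment to vehicle, tested by unpaired t-test. The underlying Spectronaut label-free quantities were global-median-normalised, and only proteins with ≥2 unique peptides were included. Triplicate HEK293T lysate samples (495 µg) were exposed to fragment at 200 µM or vehicle for 3 h, then to Biotin-Ahx-Ub-VS at 0.5 µM final for 1 h, before NeutrAvidin enrichment of labelled DUBs, LysC and trypsin digestion, and diaPASEF LC-MS/MS.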

USP36 = molecular target: T1, USP36 (UniProt Q9P275)
T1 sequence (whole entry): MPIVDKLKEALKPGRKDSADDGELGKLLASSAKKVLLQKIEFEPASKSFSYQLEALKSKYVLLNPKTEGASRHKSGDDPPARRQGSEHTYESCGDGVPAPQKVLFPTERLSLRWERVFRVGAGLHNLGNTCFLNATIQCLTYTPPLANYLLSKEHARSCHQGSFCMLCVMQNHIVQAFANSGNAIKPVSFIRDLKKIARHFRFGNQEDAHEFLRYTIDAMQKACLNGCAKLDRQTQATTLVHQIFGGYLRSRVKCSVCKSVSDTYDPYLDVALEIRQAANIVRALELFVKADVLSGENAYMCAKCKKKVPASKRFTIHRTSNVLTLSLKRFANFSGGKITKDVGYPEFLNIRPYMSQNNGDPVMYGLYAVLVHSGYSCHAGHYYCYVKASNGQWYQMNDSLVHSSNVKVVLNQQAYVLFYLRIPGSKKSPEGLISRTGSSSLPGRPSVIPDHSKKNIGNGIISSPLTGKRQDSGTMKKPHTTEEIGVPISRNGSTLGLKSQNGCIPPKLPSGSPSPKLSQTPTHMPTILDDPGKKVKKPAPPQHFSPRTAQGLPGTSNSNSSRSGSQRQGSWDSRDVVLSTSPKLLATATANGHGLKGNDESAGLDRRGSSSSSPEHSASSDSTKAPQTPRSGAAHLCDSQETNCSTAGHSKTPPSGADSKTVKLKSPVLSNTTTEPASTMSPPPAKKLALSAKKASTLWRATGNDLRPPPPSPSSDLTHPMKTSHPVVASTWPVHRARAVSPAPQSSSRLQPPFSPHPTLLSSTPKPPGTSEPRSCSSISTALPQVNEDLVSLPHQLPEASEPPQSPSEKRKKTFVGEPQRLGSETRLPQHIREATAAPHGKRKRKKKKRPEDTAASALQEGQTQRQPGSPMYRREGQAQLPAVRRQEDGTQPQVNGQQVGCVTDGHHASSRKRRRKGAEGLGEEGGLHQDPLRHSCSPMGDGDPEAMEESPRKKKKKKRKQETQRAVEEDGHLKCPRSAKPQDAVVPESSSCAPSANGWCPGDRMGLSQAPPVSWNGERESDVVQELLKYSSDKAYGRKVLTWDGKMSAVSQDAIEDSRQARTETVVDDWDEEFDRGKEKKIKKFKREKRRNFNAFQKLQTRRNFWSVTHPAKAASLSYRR
Procedure, shortened: as §1

USP38 = molecular target: T2, USP38 (UniProt Q8NB14)
T2 sequence (whole entry): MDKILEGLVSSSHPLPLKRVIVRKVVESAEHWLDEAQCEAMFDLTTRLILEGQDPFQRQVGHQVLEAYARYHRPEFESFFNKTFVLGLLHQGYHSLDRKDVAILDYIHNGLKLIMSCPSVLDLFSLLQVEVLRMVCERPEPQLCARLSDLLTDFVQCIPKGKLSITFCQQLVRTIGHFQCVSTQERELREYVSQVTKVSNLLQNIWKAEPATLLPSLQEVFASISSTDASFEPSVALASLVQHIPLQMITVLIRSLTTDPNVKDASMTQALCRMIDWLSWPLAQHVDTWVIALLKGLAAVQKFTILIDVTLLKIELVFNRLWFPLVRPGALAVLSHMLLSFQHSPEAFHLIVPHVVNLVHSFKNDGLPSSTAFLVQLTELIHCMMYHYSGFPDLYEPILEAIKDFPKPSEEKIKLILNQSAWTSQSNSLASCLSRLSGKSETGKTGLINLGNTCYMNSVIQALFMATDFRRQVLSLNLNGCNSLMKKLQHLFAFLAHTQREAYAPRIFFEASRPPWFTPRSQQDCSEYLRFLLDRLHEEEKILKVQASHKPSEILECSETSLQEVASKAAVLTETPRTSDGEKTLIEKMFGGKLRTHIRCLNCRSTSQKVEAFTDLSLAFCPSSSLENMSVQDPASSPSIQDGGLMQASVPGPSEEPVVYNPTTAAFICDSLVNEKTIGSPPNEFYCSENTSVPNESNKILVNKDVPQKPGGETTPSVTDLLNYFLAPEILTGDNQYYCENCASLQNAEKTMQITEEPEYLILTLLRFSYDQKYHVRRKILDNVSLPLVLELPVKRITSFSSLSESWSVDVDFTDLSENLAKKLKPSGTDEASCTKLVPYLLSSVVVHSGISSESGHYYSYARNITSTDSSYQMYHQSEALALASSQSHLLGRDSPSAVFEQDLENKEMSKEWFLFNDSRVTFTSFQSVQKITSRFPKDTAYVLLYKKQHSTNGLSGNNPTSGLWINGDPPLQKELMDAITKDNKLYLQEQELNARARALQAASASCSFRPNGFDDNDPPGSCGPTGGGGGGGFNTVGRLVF
Procedure, shortened: as §1

USP39 = molecular target: T3, USP39 (UniProt Q53GS9)
T3 sequence (whole entry): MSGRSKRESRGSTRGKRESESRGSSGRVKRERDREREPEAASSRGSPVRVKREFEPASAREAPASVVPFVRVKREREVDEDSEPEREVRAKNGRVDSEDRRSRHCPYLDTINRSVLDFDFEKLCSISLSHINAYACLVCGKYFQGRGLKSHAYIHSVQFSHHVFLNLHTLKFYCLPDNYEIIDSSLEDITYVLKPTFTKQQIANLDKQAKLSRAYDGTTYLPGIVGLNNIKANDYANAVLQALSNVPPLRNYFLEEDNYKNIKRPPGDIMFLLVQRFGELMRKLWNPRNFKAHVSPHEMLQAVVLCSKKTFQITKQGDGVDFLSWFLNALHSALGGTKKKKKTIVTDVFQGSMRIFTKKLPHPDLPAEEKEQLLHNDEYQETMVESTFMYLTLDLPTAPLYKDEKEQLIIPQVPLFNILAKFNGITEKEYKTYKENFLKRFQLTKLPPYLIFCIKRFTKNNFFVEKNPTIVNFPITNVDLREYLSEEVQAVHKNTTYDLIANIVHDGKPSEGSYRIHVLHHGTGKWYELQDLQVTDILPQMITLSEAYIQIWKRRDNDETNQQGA
Procedure, shortened: as §1

USP4 = molecular target: T4, USP4 (UniProt Q13107)
T4 sequence (whole entry): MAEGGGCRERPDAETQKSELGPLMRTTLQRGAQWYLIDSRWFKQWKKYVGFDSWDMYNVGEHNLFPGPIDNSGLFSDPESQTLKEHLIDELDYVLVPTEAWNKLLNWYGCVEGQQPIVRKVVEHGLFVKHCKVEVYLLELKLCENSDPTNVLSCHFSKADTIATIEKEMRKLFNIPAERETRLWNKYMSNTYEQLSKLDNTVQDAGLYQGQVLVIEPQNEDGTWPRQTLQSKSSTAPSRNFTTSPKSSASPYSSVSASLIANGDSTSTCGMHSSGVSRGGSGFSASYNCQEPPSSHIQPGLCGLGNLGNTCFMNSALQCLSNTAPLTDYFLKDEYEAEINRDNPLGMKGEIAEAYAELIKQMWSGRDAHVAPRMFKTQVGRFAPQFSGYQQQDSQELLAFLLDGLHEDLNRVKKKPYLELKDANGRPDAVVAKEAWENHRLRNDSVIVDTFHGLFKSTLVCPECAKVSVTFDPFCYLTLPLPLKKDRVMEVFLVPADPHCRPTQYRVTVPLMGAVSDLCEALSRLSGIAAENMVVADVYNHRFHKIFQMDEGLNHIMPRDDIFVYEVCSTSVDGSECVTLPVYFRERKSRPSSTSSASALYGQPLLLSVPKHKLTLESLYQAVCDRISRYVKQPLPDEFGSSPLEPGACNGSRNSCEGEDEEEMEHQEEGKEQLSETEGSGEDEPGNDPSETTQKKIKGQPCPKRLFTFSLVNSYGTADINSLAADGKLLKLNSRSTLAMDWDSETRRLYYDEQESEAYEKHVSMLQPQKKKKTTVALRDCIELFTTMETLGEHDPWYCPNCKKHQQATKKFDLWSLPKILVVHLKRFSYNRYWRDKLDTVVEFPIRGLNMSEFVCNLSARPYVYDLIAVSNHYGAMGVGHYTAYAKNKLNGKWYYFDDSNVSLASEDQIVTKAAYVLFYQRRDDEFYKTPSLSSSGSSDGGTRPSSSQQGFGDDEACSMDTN
Procedure, shortened: as §1

Measured: log2 ratio of Biotin-Ahx-Ub-VS probe labelling

USP34, sequence (Q70CQ2 whole entry, the tested form may be a part): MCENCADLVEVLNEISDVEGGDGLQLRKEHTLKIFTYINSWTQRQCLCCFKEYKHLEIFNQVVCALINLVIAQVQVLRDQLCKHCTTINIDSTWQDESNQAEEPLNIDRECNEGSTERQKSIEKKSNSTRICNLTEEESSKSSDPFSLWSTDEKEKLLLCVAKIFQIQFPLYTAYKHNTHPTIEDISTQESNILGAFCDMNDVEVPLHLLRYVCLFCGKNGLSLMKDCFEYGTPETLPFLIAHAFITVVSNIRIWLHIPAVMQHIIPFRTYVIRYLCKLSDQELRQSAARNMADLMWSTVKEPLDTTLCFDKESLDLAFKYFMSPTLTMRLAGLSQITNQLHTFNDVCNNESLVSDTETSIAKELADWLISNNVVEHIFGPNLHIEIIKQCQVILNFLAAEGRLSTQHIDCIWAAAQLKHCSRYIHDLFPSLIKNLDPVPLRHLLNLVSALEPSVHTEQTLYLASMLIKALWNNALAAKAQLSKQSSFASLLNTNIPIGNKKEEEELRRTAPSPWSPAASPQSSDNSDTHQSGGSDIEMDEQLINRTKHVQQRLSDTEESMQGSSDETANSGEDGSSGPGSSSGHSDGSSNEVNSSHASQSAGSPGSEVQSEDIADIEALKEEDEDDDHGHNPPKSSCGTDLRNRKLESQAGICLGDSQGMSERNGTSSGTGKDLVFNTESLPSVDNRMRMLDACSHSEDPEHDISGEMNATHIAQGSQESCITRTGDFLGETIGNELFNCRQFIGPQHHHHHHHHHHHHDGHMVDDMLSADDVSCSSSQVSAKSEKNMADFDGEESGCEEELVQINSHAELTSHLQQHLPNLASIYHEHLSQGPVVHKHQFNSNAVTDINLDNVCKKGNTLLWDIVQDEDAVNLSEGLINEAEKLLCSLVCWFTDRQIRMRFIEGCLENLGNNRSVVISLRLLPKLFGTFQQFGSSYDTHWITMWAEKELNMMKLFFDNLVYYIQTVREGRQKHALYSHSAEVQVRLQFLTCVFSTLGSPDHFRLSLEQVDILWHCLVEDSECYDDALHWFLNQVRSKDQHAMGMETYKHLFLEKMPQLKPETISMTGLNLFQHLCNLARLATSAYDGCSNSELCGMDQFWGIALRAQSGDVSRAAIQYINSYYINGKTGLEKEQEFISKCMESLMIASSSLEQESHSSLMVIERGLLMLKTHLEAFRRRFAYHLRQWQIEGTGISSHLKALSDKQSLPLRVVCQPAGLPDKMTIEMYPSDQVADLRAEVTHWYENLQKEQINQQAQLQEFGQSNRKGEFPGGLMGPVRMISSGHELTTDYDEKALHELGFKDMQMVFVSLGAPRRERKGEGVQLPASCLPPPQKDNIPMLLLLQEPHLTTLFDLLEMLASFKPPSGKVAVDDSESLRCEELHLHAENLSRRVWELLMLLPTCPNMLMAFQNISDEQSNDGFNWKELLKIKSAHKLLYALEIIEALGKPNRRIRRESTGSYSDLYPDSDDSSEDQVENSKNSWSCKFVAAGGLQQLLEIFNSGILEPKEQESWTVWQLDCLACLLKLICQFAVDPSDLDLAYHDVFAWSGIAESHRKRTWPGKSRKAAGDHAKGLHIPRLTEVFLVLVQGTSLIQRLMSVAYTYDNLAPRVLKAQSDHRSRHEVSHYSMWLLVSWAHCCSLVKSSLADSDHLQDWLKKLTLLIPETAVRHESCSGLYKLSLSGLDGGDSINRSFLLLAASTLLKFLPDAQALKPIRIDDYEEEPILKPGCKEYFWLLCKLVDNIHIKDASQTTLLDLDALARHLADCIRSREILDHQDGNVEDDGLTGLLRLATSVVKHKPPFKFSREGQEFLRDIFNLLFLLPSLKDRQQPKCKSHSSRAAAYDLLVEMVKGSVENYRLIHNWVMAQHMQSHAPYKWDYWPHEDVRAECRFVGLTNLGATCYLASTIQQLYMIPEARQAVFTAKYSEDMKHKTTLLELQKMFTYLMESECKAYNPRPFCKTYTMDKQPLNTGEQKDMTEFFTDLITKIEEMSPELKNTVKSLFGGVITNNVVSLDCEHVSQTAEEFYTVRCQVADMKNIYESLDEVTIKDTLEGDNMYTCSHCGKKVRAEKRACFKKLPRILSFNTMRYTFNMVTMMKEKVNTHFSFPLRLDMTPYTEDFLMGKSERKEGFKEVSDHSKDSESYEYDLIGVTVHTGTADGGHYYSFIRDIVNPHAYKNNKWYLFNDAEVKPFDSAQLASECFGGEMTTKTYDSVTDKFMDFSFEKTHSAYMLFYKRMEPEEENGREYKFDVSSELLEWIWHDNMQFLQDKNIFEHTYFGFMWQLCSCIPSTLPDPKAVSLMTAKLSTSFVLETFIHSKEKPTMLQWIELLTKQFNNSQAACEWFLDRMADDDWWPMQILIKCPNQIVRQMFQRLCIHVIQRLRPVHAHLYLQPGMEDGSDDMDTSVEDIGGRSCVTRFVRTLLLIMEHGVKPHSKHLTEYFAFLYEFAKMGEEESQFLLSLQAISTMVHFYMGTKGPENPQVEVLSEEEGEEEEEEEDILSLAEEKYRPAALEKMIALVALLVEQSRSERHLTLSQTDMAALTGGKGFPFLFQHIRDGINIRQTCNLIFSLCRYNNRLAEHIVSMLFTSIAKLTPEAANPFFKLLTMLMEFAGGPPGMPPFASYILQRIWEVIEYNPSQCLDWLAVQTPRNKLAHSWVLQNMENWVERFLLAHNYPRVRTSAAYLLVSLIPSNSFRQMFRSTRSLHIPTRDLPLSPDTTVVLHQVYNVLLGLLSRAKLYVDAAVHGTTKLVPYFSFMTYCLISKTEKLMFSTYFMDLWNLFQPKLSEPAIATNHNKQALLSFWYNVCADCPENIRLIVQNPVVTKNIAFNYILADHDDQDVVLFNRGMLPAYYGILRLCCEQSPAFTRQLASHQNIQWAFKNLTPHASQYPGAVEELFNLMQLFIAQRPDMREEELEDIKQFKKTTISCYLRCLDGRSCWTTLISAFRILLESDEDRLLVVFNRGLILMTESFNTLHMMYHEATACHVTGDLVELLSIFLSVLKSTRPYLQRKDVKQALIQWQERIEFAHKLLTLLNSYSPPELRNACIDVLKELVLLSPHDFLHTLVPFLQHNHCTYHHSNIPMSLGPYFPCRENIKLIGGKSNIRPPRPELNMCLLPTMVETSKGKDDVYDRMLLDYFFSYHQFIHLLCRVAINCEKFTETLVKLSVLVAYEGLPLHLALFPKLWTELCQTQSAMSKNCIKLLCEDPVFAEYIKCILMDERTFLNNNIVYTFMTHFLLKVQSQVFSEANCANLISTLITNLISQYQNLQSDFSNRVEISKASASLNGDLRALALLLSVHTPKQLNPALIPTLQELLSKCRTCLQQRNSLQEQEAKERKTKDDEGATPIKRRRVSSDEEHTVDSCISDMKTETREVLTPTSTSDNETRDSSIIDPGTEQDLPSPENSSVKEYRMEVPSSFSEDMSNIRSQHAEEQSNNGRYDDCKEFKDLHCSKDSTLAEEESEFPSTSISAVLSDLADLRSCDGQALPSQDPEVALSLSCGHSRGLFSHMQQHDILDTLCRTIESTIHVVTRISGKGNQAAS

N#Cc1ccc(Cl)cc1NC(=O)CCl
inactive: USP34 -0.22 | USP36 0.137 | USP38 -0.0529 | USP39 -0.0922 | USP4 -0.0565
